SMILES strings stand for the structures. The source made the active and inactive calls. Calls come from the whole dose curve.

A short description of one assay: qHTS drug screen for cell cycle checkpoint inhibitors in PARPi-resistant BRCA-mutant ovarian cancer cell lines. (AID 1963452). The conditions noted are these: PEO1/OlaR viability, CellTiter-Glo luminescence, 96 h; stronger effect = lower value. Put shortly:
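PEO1, PEO4 and PEO1/OlaR ovarian cancer cells, 600 per well, exposed 96 h at 37C to a dilution series. Viability read by CellTiter-Glo luminescence, normalized to DMSO and empty wells; activity summarized as Z-AUC.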
Regarding `Nc1ncnc2c1c(COc1cccc(Cl)c1)nn2C1CCOCC1`, the Z-AUC was -1.18 (inactive).

Turning to `O=C(/C=C/C=C/c1ccc2c(c1)OCO2)N1CCCCC1`, the Z-AUC is 1.54 (inactive).

As to `N#Cc1cccc(-c2c[nH]c3ncnc(N4CCOCC4)c23)c1`, the Z-AUC is 0.0885 (inactive).

For `Nc1ncnc2c1C(=O)N(c1ccc(C3CCC(CC(=O)O)CC3)cc1)CCO2` (centres undefined), the Z-AUC is 0.276 (inactive).

With `COc1ccc2[nH]c(S(=O)Cc3ncc(C)c(OC)c3C)nc2c1` (centres undefined), the Z-AUC was 0.929 (inactive).

As to `CNc1nc(C)nc(N[C@H]2CCC[C@@H](C(=O)NCc3ccc(C#N)cc3C(F)(F)F)C2)n1`, the Z-AUC was -0.0725 (inactive).

On to `Cc1ncc(Cl)cc1NCc1ccc(C(=O)NC(CC2CCCC2)C(=O)NC2CC2)s1` (centres undefined), for which the Z-AUC is -0.347 (inactive).

As for `O=C1NC(=O)/C(=C/c2cccc(C(F)(F)F)c2)S1`, the Z-AUC is 0.536 (inactive).

Regarding `CCCCOc1nc(N)c2c(n1)N(Cc1cccc(CN3CCCC3)c1)CC(=O)N2`, the Z-AUC is -0.393 (inactive).

Consider `Cc1ncc(NC(=O)c2ccc(CN3CCN(C)CC3)c(C(F)(F)F)c2)cc1Nc1nccc(-c2cccnc2)n1`, for which the Z-AUC was 0.889 (inactive).

Turning to `CCC(CC)CC1(C(=O)Nc2ccccc2SC(=O)C(C)C)CCCCC1`, the Z-AUC is -0.732 (inactive).

With `Cc1nc(-c2cccnc2)sc1C(=O)Nc1ccccc1-c1cn2c(CN3CCOCC3)csc2n1`, the Z-AUC is 0.405 (inactive).

`N#Cc1ccc(C2CCCc3cncn32)cc1` (centres undefined): the Z-AUC was 0.659 (inactive).

As to `Cc1noc2c1-c1ccccc1C(c1ccc(Cl)cc1)=N[C@H]2CC(N)=O`, the Z-AUC is -0.193 (inactive).

Turning to `C[C@@H]1O[C@@H](O[C@@H]2\C=C/C=C\C=C/C=C\C[C@H](C)OC(=O)/C=C\[C@H]3O[C@@H]3C[C@H](O)C[C@]3(O)C[C@@H](O)[C@@H](C(=O)O)[C@H](C2)O3)[C@H](O)[C@H](N)[C@@H]1O`, the Z-AUC was 1.98 (inactive).

As to `N#CN1CCC[C@@H](n2nc(-c3ccc(Oc4ccc(F)cc4F)cc3)c(C(N)=O)c2N)C1`, the Z-AUC was -0.296 (inactive).

`O=C(O)CC1CCC(c2ccc(-c3ccc(Nc4ccc(C(F)(F)F)nc4)cn3)cc2)CC1` (centres undefined): the Z-AUC was -0.639 (inactive).

On to `COCCCc1sc(-c2ccccc2)nc1C(=O)Nc1ccccc1-c1nc2cc(CN3CCCC3)cnc2s1`, for which the Z-AUC is 0.0751 (inactive).

For `Cc1cccc(-c2nn3c(c2-c2ccnc4ccc(C(N)=O)cc24)CCC3)n1`, the Z-AUC was 1.11 (inactive).

In the case of `CC(C)[C@](O)(c1ccc2cc(OC(F)F)c(OC(F)F)cc2c1)c1cn[nH]n1`, the Z-AUC was -0.262 (inactive).

For the molecule `C=C1C[C@@]2(O)O[C@@]3(C[C@H]2C(C)C)[C@@H](C)CC[C@@H]13`, the Z-AUC was -0.318 (inactive).

As for `O=C(COCC(=O)N1CCN(C(c2ccccc2)c2ccccc2)CC1)Nc1ccc(Cl)cc1C(=O)O`, the Z-AUC was 1.8 (inactive).

Consider `Cn1cc(-c2c[nH]c3ncnc(N4CCOCC4)c23)cn1`, for which the Z-AUC is 1.31 (inactive).

As to `CC(C)N(CCCNC(=O)Nc1ccc(C(C)(C)C)cc1)C[C@H]1O[C@@H](n2ccc3c(N)ncnc32)[C@H](O)[C@@H]1O`, the Z-AUC is -0.352 (inactive).

As to `Cc1ccccc1-n1nc(-c2c(-c3ccc(F)cc3)nn3c2NC[C@@H](CO)C3)ccc1=O`, the Z-AUC is 0.0215 (inactive).

Take `Cc1c(F)cc(C(=O)NC2CC2)cc1-c1ccc(C(=O)NCC(C)(C)C)cn1`: the Z-AUC was 0.819 (inactive).

As for `COc1cccc2c1c(O)c(C(=O)N(C)c1ccc(C(F)(F)F)cc1)c(=O)n2C`, the Z-AUC is 0.835 (inactive).

Still in this assay, the particulars now being: PEO1/OlaR viability, CellTiter-Glo luminescence, 96 h; measured here: PEO1 parental Z-AUC; stronger effect = lower value.
`Nc1ncnc2c1c(COc1cccc(Cl)c1)nn2C1CCOCC1`: the Z-AUC is -0.772.

Regarding `O=C(/C=C/C=C/c1ccc2c(c1)OCO2)N1CCCCC1`, the Z-AUC worked out at 1.2.

Consider `N#Cc1cccc(-c2c[nH]c3ncnc(N4CCOCC4)c23)c1`, for which the Z-AUC is 0.762.

As to `Nc1ncnc2c1C(=O)N(c1ccc(C3CCC(CC(=O)O)CC3)cc1)CCO2` (centres undefined), the Z-AUC was 0.0726.

As to `COc1ccc2[nH]c(S(=O)Cc3ncc(C)c(OC)c3C)nc2c1` (centres undefined), the Z-AUC was determined as 1.11.

Turning to `CNc1nc(C)nc(N[C@H]2CCC[C@@H](C(=O)NCc3ccc(C#N)cc3C(F)(F)F)C2)n1`, the Z-AUC was determined as 0.695.

As for `Cc1ncc(Cl)cc1NCc1ccc(C(=O)NC(CC2CCCC2)C(=O)NC2CC2)s1` (centres undefined), the Z-AUC is -0.204.

Consider `O=C1NC(=O)/C(=C/c2cccc(C(F)(F)F)c2)S1`, for which the Z-AUC stood at 0.151.

For `CCCCOc1nc(N)c2c(n1)N(Cc1cccc(CN3CCCC3)c1)CC(=O)N2`, the Z-AUC was -0.969.

Consider `Cc1ncc(NC(=O)c2ccc(CN3CCN(C)CC3)c(C(F)(F)F)c2)cc1Nc1nccc(-c2cccnc2)n1`, for which the Z-AUC is -0.0515.

Consider `CCC(CC)CC1(C(=O)Nc2ccccc2SC(=O)C(C)C)CCCCC1`, for which the Z-AUC was -0.887.

For the molecule `Cc1nc(-c2cccnc2)sc1C(=O)Nc1ccccc1-c1cn2c(CN3CCOCC3)csc2n1`, the Z-AUC is -0.0743.

For the molecule `N#Cc1ccc(C2CCCc3cncn32)cc1` (centres undefined), the Z-AUC was 0.67.

`Cc1noc2c1-c1ccccc1C(c1ccc(Cl)cc1)=N[C@H]2CC(N)=O`: the Z-AUC was -0.00939.

Take `C[C@@H]1O[C@@H](O[C@@H]2\C=C/C=C\C=C/C=C\C[C@H](C)OC(=O)/C=C\[C@H]3O[C@@H]3C[C@H](O)C[C@]3(O)C[C@@H](O)[C@@H](C(=O)O)[C@H](C2)O3)[C@H](O)[C@H](N)[C@@H]1O`: the Z-AUC is 1.57.

For `N#CN1CCC[C@@H](n2nc(-c3ccc(Oc4ccc(F)cc4F)cc3)c(C(N)=O)c2N)C1`, the Z-AUC was found to be 0.0658.

Turning to `O=C(O)CC1CCC(c2ccc(-c3ccc(Nc4ccc(C(F)(F)F)nc4)cn3)cc2)CC1` (centres undefined), the Z-AUC is -0.457.

With `COCCCc1sc(-c2ccccc2)nc1C(=O)Nc1ccccc1-c1nc2cc(CN3CCCC3)cnc2s1`, the Z-AUC is -0.146.

With `Cc1cccc(-c2nn3c(c2-c2ccnc4ccc(C(N)=O)cc24)CCC3)n1`, the Z-AUC is 0.368.

Turning to `CC(C)[C@](O)(c1ccc2cc(OC(F)F)c(OC(F)F)cc2c1)c1cn[nH]n1`, the Z-AUC is -0.434.

For the molecule `C=C1C[C@@]2(O)O[C@@]3(C[C@H]2C(C)C)[C@@H](C)CC[C@@H]13`, the Z-AUC is -0.38.

Turning to `O=C(COCC(=O)N1CCN(C(c2ccccc2)c2ccccc2)CC1)Nc1ccc(Cl)cc1C(=O)O`, the Z-AUC was 1.44.

Take `Cn1cc(-c2c[nH]c3ncnc(N4CCOCC4)c23)cn1`: the Z-AUC was found to be 1.65.

As for `CC(C)N(CCCNC(=O)Nc1ccc(C(C)(C)C)cc1)C[C@H]1O[C@@H](n2ccc3c(N)ncnc32)[C@H](O)[C@@H]1O`, the Z-AUC was -0.286.

With `Cc1ccccc1-n1nc(-c2c(-c3ccc(F)cc3)nn3c2NC[C@@H](CO)C3)ccc1=O`, the Z-AUC amounted to 0.2.

Turning to `Cc1c(F)cc(C(=O)NC2CC2)cc1-c1ccc(C(=O)NCC(C)(C)C)cn1`, the Z-AUC came to 0.354.

For `COc1cccc2c1c(O)c(C(=O)N(C)c1ccc(C(F)(F)F)cc1)c(=O)n2C`, the Z-AUC was 0.409.

The values are drawn from PubChem BioAssay (NCATS).
